Reference: PubChem BioAssay (Tox21)
Records with an inconclusive call do not appear. Where a call stands in place of a potency, no number is given. Calls of active or inactive are those of the source. Unless noted, calls follow the shape of the dose curve; as a rule, active = well fitted curve in the direction sought with a large enough effect in the repeat runs; inconclusive = weak or mixed curves; inactive = no such curve, though single readings can be large; an effect the other way counts as inactive or inconclusive.

Legend:
[1] = qHTS assay to identify small molecule agonists of the estrogen receptor alpha (ER-alpha) signaling pathway in the presence of an antagonist - cell viability counter screen (AID 1259386);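 also: cells exposed to compounds for 22 h at 37 °C before the viability read; nearly all actives have a fitted effect of over 30% in size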; also: potency is read from the fitted curve at half-maximal effect
In short: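 VM7Luc4E2, stripped-serum pre-culture 5 d; 24hr plating; +ICI-182,780 10.0nM final; cpds 15 conc, 22hr, 37C/5% CO2; CellTiter-Fluor added at 21hr, fluorescence 1hr later.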

[2] = target: Progesterone receptor (Homo sapiens) (UniProt P06401); assay: qHTS assay to identify small molecule agonists of the progesterone receptor (PR) signaling pathway (AID 1346784; calls by dose curve; also: nearly all actives have a fitted effect of over 30% in size)
Chain of Progesterone receptor (Homo sapiens) (P06401 whole entry, looked up): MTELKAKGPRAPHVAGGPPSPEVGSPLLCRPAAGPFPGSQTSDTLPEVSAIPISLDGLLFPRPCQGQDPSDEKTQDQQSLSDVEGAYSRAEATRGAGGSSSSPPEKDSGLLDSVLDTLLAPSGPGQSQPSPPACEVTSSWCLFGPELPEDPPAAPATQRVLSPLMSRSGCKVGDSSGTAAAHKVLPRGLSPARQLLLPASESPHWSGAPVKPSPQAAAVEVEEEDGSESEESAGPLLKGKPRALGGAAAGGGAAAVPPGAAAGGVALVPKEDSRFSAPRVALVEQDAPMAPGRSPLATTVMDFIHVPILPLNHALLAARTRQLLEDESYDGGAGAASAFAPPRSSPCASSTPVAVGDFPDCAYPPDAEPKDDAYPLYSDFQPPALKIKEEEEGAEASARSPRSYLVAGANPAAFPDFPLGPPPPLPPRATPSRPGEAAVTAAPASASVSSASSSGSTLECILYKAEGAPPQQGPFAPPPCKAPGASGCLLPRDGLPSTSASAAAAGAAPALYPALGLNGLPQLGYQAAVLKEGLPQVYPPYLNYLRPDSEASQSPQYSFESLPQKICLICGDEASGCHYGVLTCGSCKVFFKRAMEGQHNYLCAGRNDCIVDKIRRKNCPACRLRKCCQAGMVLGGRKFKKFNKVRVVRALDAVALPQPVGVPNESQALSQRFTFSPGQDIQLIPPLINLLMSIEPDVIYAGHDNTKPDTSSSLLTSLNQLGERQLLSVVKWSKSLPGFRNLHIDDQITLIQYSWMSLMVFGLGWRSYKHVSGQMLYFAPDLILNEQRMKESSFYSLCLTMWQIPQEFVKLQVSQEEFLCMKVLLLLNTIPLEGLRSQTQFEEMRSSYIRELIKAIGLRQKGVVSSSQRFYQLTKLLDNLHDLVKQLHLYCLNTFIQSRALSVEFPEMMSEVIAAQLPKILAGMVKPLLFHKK
In short: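 PR-UAS-bla HEK 293T cells (beta-lactamase reporter under UAS) in 2% charcoal-stripped FBS, dosed with 23 nL compound after 6 hr, incubated 16hr at 37C. LiveBLAzer B/G FRET substrate added, fluorescence read after 2 hours.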

[3] = qHTS assay to identify small molecule agonists of the progesterone receptor (PR) signaling pathway - cell viability counter screen (AID 1346799; calls by dose curve; also: nearly all actives have a fitted effect of over 45% in size)
In short: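 Counter screen in the PR-UAS-bla HEK293T wells (2% charcoal-stripped FBS, 16 h compound exposure at 37 C) after the bla read. CellTiter-Glo added, 30 min at room temperature, luminescence read as cell viability.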

[4] = qHTS assay to identify small molecule antagonists of the TGF-beta/Smad signaling pathway - cell viability counter screen (AID 1346824); also: nearly all actives have a fitted effect of over 50% in size
In short: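 SBE-bla HEK 293T cells were plated overnight at 37 C, then given compounds in DMSO plus TGF-beta1 (added as 0.25 ng/mL solution) for 5 hr. After the bla read, CellTiter-Glo was added to the same wells and luminescence read after 30 min at room temperature.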

[5] = qHTS assay to identify small molecule agonists of the TGF-beta/Smad signaling pathway - cell viability counter screen (AID 1346829); also: top concentration of the series differs between compounds; nearly all actives have a fitted effect of over 45% in size
In short: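 CellTiter-Glo luminescence readout; SBE-bla HEK 293T cells, overnight plating, compound 5 hr at 37 C/5% CO2, then bla substrate 2 hr RT, then CellTiter-Glo 30 min RT.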

[6] = qHTS assay to identify small molecule agonists of the TGF-beta/Smad signaling pathway (AID 1346859; active = well fitted activation curve with a large enough effect in the signal ratio in the repeat runs, not every such curve was filed as active; the % refers to the signal ratio; also: series mostly up to about 77 µM)
In short: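 SBE-bla HEK293T cells plated overnight, then compound exposure for 5 h at 37 C. Beta-lactamase reporter read with LiveBLAzer B/G FRET substrate after 2 h at room temperature, fluorescence at 405 nm excitation, 460/530 nm emission.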

[7] = target: Thyrotropin-releasing hormone receptor (Homo sapiens) (UniProt P34981); assay: qHTS assay to identify small molecule antagonists of the thyrotropin-releasing hormone receptor (TRHR) signaling pathway (AID 1346877; active = well fitted inhibition curve with a large enough effect in the repeat runs, not every such curve was filed as active; also: series mostly up to about 51 µM)
Chain of Thyrotropin-releasing hormone receptor (Homo sapiens) (P34981 whole entry, looked up): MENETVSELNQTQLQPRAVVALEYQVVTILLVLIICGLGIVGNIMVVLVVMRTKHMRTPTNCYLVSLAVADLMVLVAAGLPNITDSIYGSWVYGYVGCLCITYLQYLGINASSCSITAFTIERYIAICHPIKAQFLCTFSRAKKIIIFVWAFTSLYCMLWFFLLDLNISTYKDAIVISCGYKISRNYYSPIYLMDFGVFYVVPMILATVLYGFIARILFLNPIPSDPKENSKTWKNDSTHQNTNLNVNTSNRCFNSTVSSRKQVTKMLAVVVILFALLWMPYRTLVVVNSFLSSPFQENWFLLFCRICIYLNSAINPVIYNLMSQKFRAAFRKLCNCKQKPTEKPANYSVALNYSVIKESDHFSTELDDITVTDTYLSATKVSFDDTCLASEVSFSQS
In short: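 Intracellular calcium fluorescence, read kinetically every second over 3 min, reports TRH-evoked signalling in HEK293 cells carrying TRHR. Test compounds were added 5 min ahead of a 1 nM TRH challenge.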

[8] = target: Thyrotropin-releasing hormone receptor (Homo sapiens) (UniProt P34981); assay: qHTS assay to identify small molecule agonists of the thyrotropin-releasing hormone receptor (TRHR) signaling pathway (AID 1346891; calls by dose curve; also: series mostly up to about 58 µM)
In short: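 HEK293 cells expressing TRHR plated 18 h at 37 C/5% CO2, calcium dye-loaded 2 h at 37 C, then compound added (agonist mode); kinetic calcium fluorescence read 3 min at 1 s intervals; 15 concentrations in triplicate.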

[9] = Human pregnane X receptor (PXR) small molecule agonists, qHTS cell viability counter screen (AID 1346977); also: nearly all actives have a fitted effect of over 50% in size; also: potency is read from the fitted curve at half-maximal effect
In short: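 PXR-Luc HepG2 cells (2,000/well, 5% charcoal-stripped FBS) preincubated 5 hr, then exposed to compounds 24 hr at 37 C. Viability read in the same wells by CellTiter-Fluor fluorescence, reagent added at 23 hr, 1 hr incubation.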

[10] = Caspase-3/7 induction in HepG2 cells by small molecules, qHTS assay (AID 1346978); also: nearly all actives have a fitted effect of over 15% in size
In short: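 Wild-type HepG2 cells (2,000/well) were settled 5 h at 37 C, 5% CO2, then exposed to compounds in DMSO for 17 h. Caspase-3/7 activity was read by luminescence 30 min after adding Caspase-Glo 3/7 reagent at room temperature.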

[11] = Caspase-3/7 induction in CHO-K1 cells by small molecules, qHTS cell viability counter screen (AID 1346979); also: nearly all actives have a fitted effect of over 35% in size; also: potency is read from the fitted curve at half-maximal effect
In short: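 Wild-type CHO-K1 cells (1,500/well) treated with compound after 5 h plating; after 16 h at 37C, viability read as CellTiter-Fluor fluorescence following 1 h reagent incubation, in the same wells as the caspase read.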

[12] = Caspase-3/7 induction in CHO-K1 cells by small molecules, qHTS assay (AID 1346980); also: nearly all actives have a fitted effect of over 15% in size
In short: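 Wild-type cells were seeded at 1,500 per well and settled 5 hr at 37 C, 5% CO2, then exposed to DMSO-dissolved compounds for 17 hr. Caspase-Glo 3/7 reagent was added, and luminescence was read after 30min at room temperature.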

[13] = Caspase-3/7 induction in HepG2 cells by small molecules, qHTS cell viability counter screen (AID 1346981); also: nearly all actives have a fitted effect of over 30% in size; also: potency is read from the fitted curve at half-maximal effect
In short: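 HepG2, WT, 2,000 cells/well; 5 hr pre-incubation 37 C/5% CO2; compound pin-transferred from DMSO; 16 hr exposure; CellTiter-Fluor, 1 hr; fluorescence read.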

[14] = target: Nuclear receptor subfamily 1 group I member 2 (Homo sapiens) (UniProt O75469); assay: Human pregnane X receptor (PXR) small molecule agonists, qHTS assay (AID 1346982); also: nearly all actives have a fitted effect of over 35% in size; also: potency is read from the fitted curve at half-maximal effect
Chain of Nuclear receptor subfamily 1 group I member 2 (Homo sapiens) (O75469 whole entry, looked up): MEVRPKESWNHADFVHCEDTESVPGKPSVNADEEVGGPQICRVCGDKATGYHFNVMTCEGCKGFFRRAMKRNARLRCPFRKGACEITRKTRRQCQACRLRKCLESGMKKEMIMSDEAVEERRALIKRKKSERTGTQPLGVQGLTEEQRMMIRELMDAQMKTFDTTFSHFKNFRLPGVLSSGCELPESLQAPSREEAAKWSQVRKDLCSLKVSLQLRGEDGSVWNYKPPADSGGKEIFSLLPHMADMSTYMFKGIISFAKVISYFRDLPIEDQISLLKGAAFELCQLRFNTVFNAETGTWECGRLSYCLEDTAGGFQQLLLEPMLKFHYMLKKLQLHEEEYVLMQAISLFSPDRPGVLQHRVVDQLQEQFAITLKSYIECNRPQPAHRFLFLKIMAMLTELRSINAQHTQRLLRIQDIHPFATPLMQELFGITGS
In short: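 Luciferase signal from ONE-Glo (30 min, room temperature) measured activation of hPXR-driven CYP3A4 reporter expression in PXR-Luc HepG2 cells treated with compounds for 24 hr at 37 C.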

[15] = target: Acetylcholinesterase (Homo sapiens) (UniProt P22303); assay: Acetylcholinesterase (AChE) small molecule antagonists: colormetric cell-based qHTS assay (AID 1347395; calls by dose curve; also: nearly all actives have a fitted effect of over 30% in size; also: potency is read from the fitted curve at half-maximal effect)
Chain of Acetylcholinesterase (Homo sapiens) (P22303 whole entry, looked up): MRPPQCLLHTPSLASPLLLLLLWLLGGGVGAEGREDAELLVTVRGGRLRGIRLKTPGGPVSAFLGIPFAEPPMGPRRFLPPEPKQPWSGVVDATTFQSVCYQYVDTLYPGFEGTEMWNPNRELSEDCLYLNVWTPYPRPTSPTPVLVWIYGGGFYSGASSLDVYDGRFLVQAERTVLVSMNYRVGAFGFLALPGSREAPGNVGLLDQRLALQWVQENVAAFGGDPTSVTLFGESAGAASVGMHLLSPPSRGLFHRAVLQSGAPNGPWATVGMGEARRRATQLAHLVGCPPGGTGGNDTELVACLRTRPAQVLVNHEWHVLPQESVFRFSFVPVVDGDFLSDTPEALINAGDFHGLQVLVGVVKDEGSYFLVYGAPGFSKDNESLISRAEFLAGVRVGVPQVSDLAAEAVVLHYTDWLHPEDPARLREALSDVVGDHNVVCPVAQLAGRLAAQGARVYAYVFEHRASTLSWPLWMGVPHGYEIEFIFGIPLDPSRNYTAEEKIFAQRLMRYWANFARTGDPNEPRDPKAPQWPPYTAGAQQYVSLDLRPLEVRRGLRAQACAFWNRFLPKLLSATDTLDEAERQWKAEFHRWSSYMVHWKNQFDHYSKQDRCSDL
In short: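 SH-SY5Y cells attached overnight, exposed to compound 30 min at 37 C, then given DTNB/acetylthiocholine; after 90 min at 37 C, colorimetric thiocholine read gives cellular AChE activity.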

[16] = target: Acetylcholinesterase (Homo sapiens) (UniProt P22303); assay: Acetylcholinesterase (AChE) small molecule antagonists: enzyme-based qHTS assay (AID 1347397; calls by dose curve; also: nearly all actives have a fitted effect of over 55% in size); conditions: Potency: AChE enzyme activity inhibition
In short: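 Human recombinant acetylcholinesterase; substrate acetylthiocholine; thiocholine quantified with DTNB (colorimetric). Compound preincubation 30 min RT; reaction 10 min RT.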

In the case of `CCCN(CCCl)c1c([N+](=O)[O-])cc(C(F)(F)F)cc1[N+](=O)[O-]`, the Potency [1] is reported as “inactive”, the Potency [2] is reported as “inactive” and the Potency [3] is reported as “inactive”. The Potency [4] was “inactive”, the Potency [5] was “inactive” and the outcome [6] was “inactive”. The Potency [7] was “inactive”, the Potency [8] was “inactive” and the Potency [9] was “inactive”. The Potency [10] was “inactive”, the Potency [11] was “inactive” and the Potency [12] was “inactive”. For the same molecule, the Potency [13] was “inactive”, the Potency [14] was 21.7 µM (active) and the Potency [15] was “inactive”. For the same molecule, the Potency [16] was “inactive”.
For `COC(N)=O`, the Potency [1] was “inactive”, the Potency [2] was “inactive” and the Potency [4] was “inactive”. The Potency [5] was “inactive”, the outcome [6] was “inactive” and the Potency [7] was “inactive”. For the same molecule, the Potency [8] was “inactive”, the Potency [9] was “inactive” and the Potency [10] was “inactive”. The Potency [11] was “inactive”, the Potency [12] was “inactive” and the Potency [13] was “inactive”. For the same molecule, the Potency [14] was “inactive”, the Potency [15] was “inactive” and the Potency [16] was “inactive”.
With `CC(C)(C)c1cc([N+](=O)[O-])cc([N+](=O)[O-])c1O` the Potency [1] was 19.3 µM (active), the Potency [2] was “inactive” and the Potency [5] was “inactive”. For the same molecule, the outcome [6] was “inactive”, the Potency [7] was “inactive” and the Potency [9] was 6.84 µM (active). For the same molecule, the Potency [10] was “inactive”, the Potency [11] was 17.2 µM (active) and the Potency [12] was “inactive”. The Potency [13] was 21.6 µM (active), the Potency [14] was 19.3 µM (active) and the Potency [15] was “inactive”. The Potency [16] was “inactive”.
For `COc1nn(CSP(=S)(OC)OC)c(=O)s1`, the Potency [1] was “inactive”, the Potency [2] was “inactive” and the Potency [4] was “inactive”. For the same molecule, the Potency [5] was “inactive”, the outcome [6] was “inactive” and the Potency [8] was “inactive”. For the same molecule, the Potency [9] was “inactive”, the Potency [10] was “inactive” and the Potency [12] was “inactive”. For the same molecule, the Potency [14] was 54.5 µM (active), the Potency [15] was 69.6 µM (active) and the Potency [16] was “inactive”.
